From PubChem BioAssay
An excerpt weighted towards active compounds, which were near 7.5% of everything screened.
RORg inh – qHTS for inhibitors of ROR gamma transcriptional activity; Potency, µM (highest dose often 53.6 µM), without a hit: at the highest dose activity change, negative = inhibition, usual class: inhibitors; AID 2551, 2010; Drosophila S2 Gal4-RORgamma UAS-luciferase reporter, 20 h; Nuclear receptor ROR-gamma (Mus musculus), P51450; 310,000 compounds, 5.4% hits; further: potency means the concentration at half of the fitted maximal effect; nearly all actives have a fitted effect of over 60% in size
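Luminescence from a UAS-regulated Photinus luciferase reporter in stably transfected Drosophila Schneider cells is measured; decreased signal marks ROR gamma inhibition. Fusion expression is induced by 700 uM copper sulfate for 20 hr.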
ELG1 DNA repair – qHTS screen for small molecules that inhibit ELG1-dependent DNA repair in human embryonic kidney (HEK293T) cells expressing luciferase-tagged ELG1. AID 504467, 2011. HEK293T ELG1-luciferase reporter, luminescence, 16 h; DNA damage induced by 5-fluorouridine. 330,000 compounds, 2.3% hits. Potency, µM (titrated, usually from 46.1 µM), without a hit: at the highest dose activity change, negative = inhibition, actives largely listed as inhibitors; further: potency means the concentration at half of the fitted maximal effect; nearly all actives have a fitted effect of over 55% in size
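Overnight (16 hr) co-exposure of 2,000 cells/well to 5-fluorouridine and compound at 37 °C preceded detection. Luciferase was quantified via ONE-Glo luminescence; loss of signal denotes inhibition.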
VP16 counter – VP16 counterscreen qHTS for inhibitors of ROR gamma transcriptional activity; Drosophila S2 Gal4-VP16 UAS-luciferase, luminescence, 20 h; Potency, µM (doses to about 53.6 µM), without a hit: at the top dose activity, negative = inhibition, most hits filed as inhibitors; 310,000 compounds, 3.5% hits; AID 2546, 2010;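 further: Gal4-VP16 expression switched on by copper sulfate through the metallothionein promoter; potency means the concentration at half of the fitted maximal effect; nearly all actives have a fitted effect of over 50% in size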
TSHR antag – Antagonists of the Thyroid Stimulating Hormone Receptor: HTS campaign; activity change, negative = inhibition, % at 11.5 µM; 330,000 compounds, 0.2% hits; AID 504810, 2011; TSHR-expressing cells, TSH-stimulated cAMP HTRF, 2 h; hits give low values;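 active means activity change below a set negative limit, meaning inhibition stronger than a set level, cut at about -70% in these data; inconclusive means activity change between two set negative limits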
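Freshly harvested TSHR cells receive pin-tooled compound, then EC80 TSH at 4nM final. After 2 hours at 37 deg C, antibody in lysis buffer and cAMP-d2 are added; 30 minutes at ambient temperature precede the HTRF read.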
B2AR arrestin – qHTS assay of beta-arrestin-biased ligands of beta2-adrenergic receptor. Beta-2 adrenergic receptor (Homo sapiens), P07550. 330,000 compounds, 0.02% hits. beta-arrestin recruitment to beta2AR, cell-based reporter. AID 492947, 2010. Potency, µM (titrated, usually from 46.1 µM), for inactives: at the highest dose activation, hits mostly activators;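 further: potency means the concentration at half of the fitted maximal effect; 0% = DMSO controls and full agonism = EC100 isoproterenol or metaproterenol; nearly all actives have a fitted effect of over 65% in size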
Target sequence (P07550 whole entry, looked up): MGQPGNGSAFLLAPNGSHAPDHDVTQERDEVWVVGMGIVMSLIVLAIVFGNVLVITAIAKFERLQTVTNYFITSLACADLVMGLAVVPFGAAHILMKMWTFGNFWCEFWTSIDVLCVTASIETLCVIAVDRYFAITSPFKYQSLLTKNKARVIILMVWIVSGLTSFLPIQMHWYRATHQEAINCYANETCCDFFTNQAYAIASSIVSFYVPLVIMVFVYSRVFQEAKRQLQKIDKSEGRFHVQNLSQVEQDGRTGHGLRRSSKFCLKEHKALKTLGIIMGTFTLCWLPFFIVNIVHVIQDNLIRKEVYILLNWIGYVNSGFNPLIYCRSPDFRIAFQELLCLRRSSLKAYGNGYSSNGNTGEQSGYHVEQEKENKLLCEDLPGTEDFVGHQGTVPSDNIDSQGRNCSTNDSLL
Starred values were filed as active, the others as inactive; u = inconclusive; x = not tested or not shown; [ ] = dose if it differs, or a comment. Unless noted, the call rests on the fitted dose curve; in most records, active means well fitted curve in the direction sought with a large enough effect; inconclusive means small, poorly fitted or top-dose-only effect, or another doubt; inactive means no such curve, though single readings can be large; an effect the other way counts as inactive or inconclusive. Unless noted, on the % scale 0 is the no-effect control and ±100 the full control effect.

SMILES	RORg inh	ELG1 DNA repair	VP16 counter	TSHR antag	B2AR arrestin
COC(=O)c1cn(CCOc2ccccc2OC)c2ccccc12	u	u	u	-14	0%
Cc1cccc(NCCC(=O)c2ccc([N+](=O)[O-])cc2)c1C	5%	-16%	-3%[10 µM]	-9	0%
CCOc1ccc(-c2nc(CSCC(=O)NC3CC3)c(C)o2)cc1	8.9µM*	14%	u	-20	0%
OC(CNCc1ccc(Cl)cc1)(c1ccccc1)c1ccc(F)cc1 (centres undefined)	u	-23%	11µM*	6	0%
NC(=O)[C@H]1CC2(CC(c3cccc(NC(=O)COc4ccc(Cl)cc4)c3)=NO2)CN1C(=O)Cc1ccc([N+](=O)[O-])cc1 (some centres undefined)	14%	2.1µM*	2%	-5	0%
CCCn1c(C)cc(=O)c2cc(NC(=O)c3ccccn3)ccc21	35%	16µM*	-14%	-4	0%
CC(=O)c1cccc(NC(=O)CN2C(=O)NC(C)(C)C2=O)c1	x	u	x	-5	0%
O=C(Nc1nccs1)C(NS(=O)(=O)c1ccc(Br)s1)c1ccccc1 (centres undefined)	11µM*	u	u	1	-1%
CCCCn1c(-c2csc(CCC)c2)n[nH]c1=S	36%	-22%	1%	-22	11%
Cc1c(Cl)cccc1NC(=S)N(CCN(C)C)C(C)c1ccccn1 (centres undefined)	13µM*	5%	u	0	0%
O=S(=O)(Nc1ccc(O)c2ccccc12)c1ccc(Br)cc1	-36%	23µM*	-20%	6	0%
CCCCC/C=C\C/C=C\C/C=C\CCCCC(N)=O	-10%	x	1%	x	x
CCCNC(=O)C(Cc1ccccc1C)NC(=O)c1ccc(C(F)(F)F)cc1 (centres undefined)	x	22%	x	10	12%
CCCC(=O)N1CCN(c2ccc(NC(=O)c3ccc([N+](=O)[O-])o3)cc2Cl)CC1	20µM*	u	u	-18	0%
Cc1cc([N+](=O)[O-])cc2c1NC(=O)C2(O)N1CCOCC1 (centres undefined)	11µM*	10%	u	4	0%
N#Cc1c(-c2cccs2)cc(-c2ccccn2)nc1N	u	u	7.9µM*	-11	0%
CCCCOc1ccc(/C=N/NC(=S)Nc2cc(C)ccc2C)cc1	6.3µM*	16%	5µM*	6	0%
CCCN1CNC(=S)N(CC2CCCO2)C1 (centres undefined)	u	u	u	32	-1%
CCc1nnc(NC(=O)c2cccc(C(=O)Nc3nnc(CC)s3)n2)s1	0.018µM*	13µM*	0.18µM*	2	-1%
O=C1CCC=C1C(O)c1ccccc1 (centres undefined)	-1%	x	-9%	x	x
CC(C)=N/N=C1/NC(=O)C(CC(=O)Nc2cc(Cl)ccc2C)S1 (centres undefined)	11µM*	-6%	u	13	0%
Cc1ccnc(NCc2c(O)ccc3ccccc23)c1	-2%	-11%	-7%	-18	-1%
Cc1cccc(-n2ncc3c2CCCC3NC(=O)c2ccc[n+]([O-])c2)c1C (centres undefined)	34%	u	u	6	0%
CCC(=O)NC(c1cccs1)c1cc(Cl)c2cccnc2c1O (centres undefined)	23%	2%	-9%	-9	0%
COc1ccc(OC)c(/C=N\NC(=O)c2ccc(-c3ccccc3)cc2)c1	-33%	u	-13%	-3	0%
SMILES	RORg inh	ELG1 DNA repair	VP16 counter	TSHR antag	B2AR arrestin
COc1ccc(/C(=N/Nc2ncnc3ccccc23)C(=O)O)cc1	0.28µM*	u	0.5µM*	-2	3%
COC(=O)N1CCC2(CC1)CN(C(=O)Nc1ccc(OC)cc1)C2	23%	x	-6%	x	x
Cn1c(=O)c2c(nc(Sc3ncnn3CC(=O)NC3CCCCC3)n2C)n(C)c1=O	1%	-15%	3%	0	-1%
O=C(N/N=C/c1cc(Br)c(Br)o1)c1cc2ccccc2o1	5µM*	u	6.3µM*	5	-2%
CCCn1c(C)nc2c(NC(C)CCCN(CC)CC)nc(C)nc21 (centres undefined)	-24%	x	6%	x	x
CC(C)Oc1cccc(C(=O)NC(=S)Nc2ccc3c4c(cccc24)CC3)c1	11µM*	-4%	u	-6	0%
O=C(CN(c1ccccc1)S(=O)(=O)c1ccccc1)NCCSc1nc2ccccc2s1	15%	u	2%	-1	0%
Cc1ccc(-n2c(-c3cccnc3)n[nH]c2=S)c(C)c1	u	0%	u	3	0%
CCOc1ccc(C(=O)Nc2ccc(N3CCN(C(C)=O)CC3)cc2)cc1[N+](=O)[O-]	12%	-28%	0%	-9	0%
Cc1ccc(NS(=O)(=O)c2ccc(NC(=O)C3CCCO3)cc2)cc1 (centres undefined)	u	u	18µM*	2	0%
Cc1ccc(NC(=O)Cc2n[nH]c(=O)c3ccccc23)cc1S(=O)(=O)N1CCCCCC1	x	u	x	5	-1%
CC(C)CCCC(C)NC(C)C (centres undefined)	-6%	x	-3%	x	x
O=C(O)c1ccc(/C=C/C(=O)c2ccc3c(c2)OCCCO3)cc1	5µM*	u	10µM*	-6	5%
CO[C@@H]1COC(=O)C/C=C\[C@@H](C)COC(=O)[C@H](COCc2ccccc2)NC(=O)C/C=C\[C@H]1C	-2%[10 µM]	x	-5%[10 µM]	x	x
Cn1cc(C(=O)c2ccc(Cl)cc2Cl)cc1C(=O)N/N=C(\N)COc1ccc(Cl)cc1Cl	1.4µM*	23µM*	4µM*	-14	0%
CCOC(=O)c1c(NC(=O)CCC(=O)N(CC)CC)sc2c1CC(C)(C)OC2	u	u	u	-7	0%
C/C(CC(=O)Nc1cc(Cl)ccc1Cl)=N\NC(=O)COc1cccc(C)c1	-44%	0%	-10%	0	0%
COc1ccc(Cn2cnc3c(N)c(C)c(C)cc32)cc1	-27%	2%	-15%	-16	0%
NC(=O)c1cccc2ccccc12	-14%	0%	-2%	16	-1%
COc1ccc2oc(C(=O)OCC(=O)N(CCC#N)c3ccccc3)c(C)c2c1	-12%	-7%	-2%	-4	1%
Cn1nc(C(C)(C)C)cc1C(=O)NNC(=O)c1ccc(C(F)(F)F)cc1	-10%	7.3µM*	u	-10	-1%
